Assay [1] can be described thus: qHTS assay to identify aromatase inhibitors - cell viability counter screen (AID 743084;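 further: cells stimulated with testosterone during compound exposure; nearly all actives have a fitted effect of over 55% in size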; further: potency means the concentration at half of the fitted maximal effect). (qHTS replaces the single test concentration by a dilution series.)
Assay [2] has as its target Aryl hydrocarbon receptor (Homo sapiens) (UniProt P35869). The assay can be described thus: qHTS assay to identify small molecule that activate the aryl hydrocarbon receptor (AhR) signaling pathway (AID 743085). Further: nearly all actives have a fitted effect of over 15% in size. Further: potency means the concentration at half of the fitted maximal effect.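 On activation: HG2L7.5c1 human HepG2 liver cells with stably integrated DRE-driven firefly reporter; series mostly up to about 70 µM.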 A digest of the protocol: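 24 h compound exposure, 37C, HepG2-derived HG2L7.5c1 cells with DRE-responsive luciferase. Readouts: fluorescence viability, then luminescence at room temperature after 30 min.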

Assay [3] in a line: qHTS assay to identify small molecule that activate the aryl hydrocarbon receptor (AhR) signaling pathway - cell viability counter screen (AID 743086). Further: nearly all actives have a fitted effect of over 45% in size. Further: potency means the concentration at half of the fitted maximal effect. A digest of the protocol:
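HepG2-AhR-luc (HG2L7.5c1) cells, 4000/well, treated 24 h at 37 C with compound; viability measured as CellTiter-Fluor fluorescence after 30 min in the same wells as the luciferase read.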

Assay [4] concerns the target Peroxisome proliferator-activated receptor gamma (Homo sapiens) (UniProt P37231). The assay can be described thus: qHTS assay to identify small molecule agonists of the peroxisome proliferator-activated receptor gamma (PPARg) signaling pathway (AID 743094; active means well fitted activation curve with a large enough effect in the signal ratio in the repeat runs, not every such curve was filed as active; the % refers to the signal ratio). In outline: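 Following 5 h plating at 37C, PPARg-bla HEK293H cells receive compound or DMSO for 17 h; fluorescence intensity is recorded after LiveBLAzer B/G loading for 1 h at room temperature.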

For assay [5] the target is unchanged. As to the kind of experiment: qHTS assay to identify small molecule antagonists of the peroxisome proliferator-activated receptor gamma (PPARg) signaling pathway (AID 743191; calls by dose curve; further: nearly all actives have a fitted effect of over 30% in size; further: potency means the concentration at half of the fitted maximal effect). In outline: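 GeneBLAzer PPARg UAS-bla HEK293H cells, 5 h post-plating, exposed to compounds 17 h at 37C. LiveBLAzer B/G FRET substrate added for 1 h at room temperature; beta-lactamase reporter read by fluorescence intensity.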

The nature of assay [6]: qHTS assay to identify small molecule antagonists of the peroxisome proliferator-activated receptor gamma (PPARg) signaling pathway - cell viability counter screen (AID 743194). Further: nearly all actives have a fitted effect of over 55% in size. Further: potency means the concentration at half of the fitted maximal effect. In outline:
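Cytotoxicity counter screen in PPARg-bla HEK293H cells, same wells as reporter assay. Compounds plus 50 nM rosiglitazone (final) for 17 h at 37 C, then viability read by CellTiter-Glo luminescence.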

Assay [7] is described as follows: qHTS assay for small molecule agonists of the antioxidant response element (ARE) signaling pathway (AID 743202; active means well fitted activation curve with a large enough effect in the signal ratio in the repeat runs, not every such curve was filed as active; the % refers to the signal ratio; further: potency means the concentration at half of the fitted maximal effect). A digest of the protocol:
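Agonist mode reporter screen: HepG2 cells with ARE-controlled beta-lactamase are incubated with test compounds for 16 h at 37 C, and beta-lactamase activity is measured as fluorescence of cleaved B/G FRET substrate.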

A short description of assay [8]: qHTS assay for small molecule agonists of the antioxidant response element (ARE) signaling pathway - cell viability counter screen (AID 743203; calls by dose curve; further: nearly all actives have a fitted effect of over 55% in size; further: potency means the concentration at half of the fitted maximal effect). In outline: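 Compounds in DMSO were pinned onto ARE-bla HepG2 cells plated 5 hrs earlier at 2,000 cells/well. Sixteen hours later at 37C/5% CO2, CellTiter-Glo was added and luminescence measured after 30 min at room temperature.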

Assay [9] in a line: qHTS assay for small molecule activators of the heat shock response signaling pathway - cell viability counter screen (AID 743209). Further: nearly all actives have a fitted effect of over 50% in size. Further: potency means the concentration at half of the fitted maximal effect. In outline: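 Counter screen for cytotoxicity in HeLa HSE-bla reporter cells. Treatment was 5 h at 37 C; viability was detected by luminescent ATP assay (CellTiter-Glo) in the same wells as the beta-lactamase read.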
Assay [10] in a line: qHTS assay to identify small molecule agonists of the peroxisome proliferator-activated receptor delta (PPARd) signaling pathway - cell viability counter screen (AID 743211). Further: nearly all actives have a fitted effect of over 55% in size. Further: potency means the concentration at half of the fitted maximal effect. In outline: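 Luminescent ATP viability assay (CellTiter-Glo, 30 min RT) in UAS-bla HEK293H cells carrying the PPAR delta reporter construct, 3000 cells/well, after a 17 h compound treatment at 37 C.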

Assay [11] deals with Peroxisome proliferator-activated receptor delta (Homo sapiens) (UniProt Q03181). The assay can be described thus: qHTS assay to identify small molecule agonists of the peroxisome proliferator-activated receptor delta (PPARd) signaling pathway (AID 743212; calls by dose curve). A digest of the protocol:
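Quantitative high-throughput agonist screen in a HEK293H beta-lactamase reporter line under UAS control. Compounds in DMSO, at 37 C. Fluorescence read after 2 h with FRET substrate at room temperature.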

In assay [12] the target is Bile acid receptor (Homo sapiens) (UniProt Q96RI1). As to the kind of experiment: qHTS assay to identify small molecule antagonists of the farnesoid-X-receptor (FXR) signaling pathway (AID 743217; active means well fitted inhibition curve with a large enough effect in the signal ratio in the repeat runs, not every such curve was filed as active; the % refers to the signal ratio). A digest of the protocol: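 In this cell-based antagonist screen, inhibition of CDCA-driven (50 uM final) UAS-beta-lactamase expression in HEK 293T cells was measured by FRET fluorescence following 16 h compound exposure at 37 °C.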

Assay [13] shares this target. As to the kind of experiment: qHTS assay to identify small molecule agonists of the farnesoid-X-receptor (FXR) signaling pathway (AID 743220; active means well fitted activation curve with a large enough effect in the signal ratio in the repeat runs, not every such curve was filed as active; the % refers to the signal ratio). A digest of the protocol:
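Beta-lactamase reporter under UAS control in GeneBLAzer FXR HEK 293T cells (5000/well) measured with LiveBLAzer FRET substrate after 2 h at room temperature. Compound exposure lasted 16 h at 37C.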

The nature of assay [14]: qHTS assay to identify small molecule antagonists of the farnesoid-X-receptor (FXR) signaling pathway - cell viability counter screen (AID 743221; active means well fitted cell-killing curve with a large enough effect in the repeat runs, not every such curve was filed as active; further: nearly all actives have a fitted effect of over 50% in size). A digest of the protocol:
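In GeneBLAzer FXR-UAS-bla HEK 293T cells stimulated with 50 uM chenodeoxycholic acid (final), compounds acted for 16 h at 37 C. Viability was assessed afterwards by CellTiter-Glo luminescence.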

Assay [15] has as its target Vitamin D3 receptor (Homo sapiens) (UniProt P11473). As to the kind of experiment: qHTS assay to identify small molecule antagonists of the vitamin D receptor (VDR) signaling pathway (AID 743223; active means well fitted inhibition curve with a large enough effect in the signal ratio in the repeat runs, not every such curve was filed as active; the % refers to the signal ratio). In outline:
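Agonist 1alpha,25-dihydroxyvitamin D3 (3 nM in well) was added with each compound to VDR-bla cells preincubated 4 h. Cells stood 16 h at 37C, then FRET substrate 2 h at room temperature; fluorescence intensity recorded.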

Assay [16] is described as follows: qHTS assay to identify small molecule antagonists of the peroxisome proliferator-activated receptor delta (PPARd) signaling pathway - cell viability counter screen (AID 743213). Further: nearly all actives have a fitted effect of over 50% in size. Further: potency means the concentration at half of the fitted maximal effect. A digest of the protocol:
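In this counter screen, HEK293H cells carrying a UAS-beta-lactamase reporter are co-treated with test compounds and 300 nM L165041 (final) for 17 h at 37 C; cell viability is quantified by CellTiter-Glo luminescence.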

A short description of assay [17]: qHTS assay to identify small molecule agonists of the farnesoid-X-receptor (FXR) signaling pathway - cell viability counter screen (AID 743218). Further: nearly all actives have a fitted effect of over 45% in size. Further: potency means the concentration at half of the fitted maximal effect. A digest of the protocol:
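After 16 h at 37 C with test compounds, FXR-bla HEK 293T cells were given LiveBLAzer B/G substrate for 2 h at RT and then CellTiter-Glo; luminescence was taken after 30 min.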

Assay [18] has as its target Vitamin D3 receptor (Homo sapiens) (UniProt P11473). As to the kind of experiment: qHTS assay to identify small molecule agonists of the vitamin D receptor (VDR) signaling pathway (AID 743222; calls by dose curve). A digest of the protocol:
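VDR-bla cells were seeded, left 4 h, treated with compounds in DMSO for 16 h, incubated 2 h at RT with B/G FRET substrate, and read for fluorescence.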

A short description of assay [19]: qHTS assay for small molecule activators of the heat shock response signaling pathway (AID 743210; active means well fitted activation curve with a large enough effect in the signal ratio in the repeat runs, with a control signal flat, not every such curve was filed as active; the % refers to the signal ratio;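 further: HeLa cells with beta-lactamase reporter driven by heat shock elements; series mostly up to about 63 µM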). In outline:
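Quantitative high-throughput format using an engineered HeLa line in which heat shock response elements drive beta-lactamase; after 5 h with compound, cells received a B/G FRET substrate and fluorescence was read.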

For assay [20], the target named is Peroxisome proliferator-activated receptor delta (Homo sapiens) (UniProt Q03181). As to the kind of experiment: qHTS assay to identify small molecule antagonists of the peroxisome proliferator-activated receptor delta (PPARd) signaling pathway (AID 743215; active means well fitted inhibition curve with a large enough effect in the signal ratio in the repeat runs, not every such curve was filed as active; the % refers to the signal ratio;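 further: cells stimulated with agonist L165041 at 300 nM final during compound exposure; series mostly up to about 62 µM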). In outline: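 With L165041 present at 300 nM final, compounds were incubated 17 h at 37 C on PPARd UAS-bla HEK293H cells. A FRET-based beta-lactamase substrate was then applied for 2 h at room temperature and fluorescence intensity recorded.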

Values joined by “and” are separate entries in the source; they are usually repeats but may differ in a detail not shown here. Equal values may be shown once. Inconclusive results are not listed. A structure can be active in one record and inactive in another. Active and inactive are the calls of the source. Unless noted, the call rests on the fitted dose curve; in most records, active means well fitted curve in the direction sought with a large enough effect in the repeat runs; inconclusive means weak or mixed curves; inactive means no such curve, though single readings can be large; an effect the other way counts as inactive or inconclusive.

Sequence of Bile acid receptor (Homo sapiens) (Q96RI1 whole entry, looked up): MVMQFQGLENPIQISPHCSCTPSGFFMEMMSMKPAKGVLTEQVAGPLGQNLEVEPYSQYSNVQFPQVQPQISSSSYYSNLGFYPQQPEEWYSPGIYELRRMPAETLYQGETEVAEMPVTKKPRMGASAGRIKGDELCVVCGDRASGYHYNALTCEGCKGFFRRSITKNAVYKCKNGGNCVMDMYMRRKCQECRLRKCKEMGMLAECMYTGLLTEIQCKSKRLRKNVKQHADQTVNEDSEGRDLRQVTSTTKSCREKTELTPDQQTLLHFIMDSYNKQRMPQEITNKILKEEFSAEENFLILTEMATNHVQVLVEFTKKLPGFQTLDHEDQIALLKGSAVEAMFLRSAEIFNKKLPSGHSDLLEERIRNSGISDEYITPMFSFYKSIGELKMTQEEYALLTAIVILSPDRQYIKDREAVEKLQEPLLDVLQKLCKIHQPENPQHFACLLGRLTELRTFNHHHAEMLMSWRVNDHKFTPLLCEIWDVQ
Sequence of Aryl hydrocarbon receptor (Homo sapiens) (P35869 whole entry, looked up): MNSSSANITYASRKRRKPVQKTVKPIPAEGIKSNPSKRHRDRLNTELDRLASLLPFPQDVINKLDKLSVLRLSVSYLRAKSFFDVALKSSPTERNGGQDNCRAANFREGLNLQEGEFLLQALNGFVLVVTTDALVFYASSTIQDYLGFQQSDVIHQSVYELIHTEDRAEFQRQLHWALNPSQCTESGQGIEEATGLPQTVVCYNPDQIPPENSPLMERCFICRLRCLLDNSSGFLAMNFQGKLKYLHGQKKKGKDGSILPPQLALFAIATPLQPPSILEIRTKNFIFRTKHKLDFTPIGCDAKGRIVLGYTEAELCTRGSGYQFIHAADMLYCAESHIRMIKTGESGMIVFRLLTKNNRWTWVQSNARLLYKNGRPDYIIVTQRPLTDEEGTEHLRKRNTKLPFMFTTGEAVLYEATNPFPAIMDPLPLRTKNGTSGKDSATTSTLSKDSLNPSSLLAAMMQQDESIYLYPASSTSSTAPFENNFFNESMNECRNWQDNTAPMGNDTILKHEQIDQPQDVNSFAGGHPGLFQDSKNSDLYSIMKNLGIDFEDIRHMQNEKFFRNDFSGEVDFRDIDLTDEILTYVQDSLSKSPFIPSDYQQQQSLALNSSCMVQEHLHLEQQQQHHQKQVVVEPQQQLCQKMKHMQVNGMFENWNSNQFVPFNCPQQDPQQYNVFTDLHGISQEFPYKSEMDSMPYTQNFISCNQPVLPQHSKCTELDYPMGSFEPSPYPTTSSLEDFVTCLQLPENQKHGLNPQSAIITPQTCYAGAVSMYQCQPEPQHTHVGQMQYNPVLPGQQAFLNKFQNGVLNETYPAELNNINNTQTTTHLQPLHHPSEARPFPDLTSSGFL
Sequence of Vitamin D3 receptor (Homo sapiens) (P11473 whole entry, looked up): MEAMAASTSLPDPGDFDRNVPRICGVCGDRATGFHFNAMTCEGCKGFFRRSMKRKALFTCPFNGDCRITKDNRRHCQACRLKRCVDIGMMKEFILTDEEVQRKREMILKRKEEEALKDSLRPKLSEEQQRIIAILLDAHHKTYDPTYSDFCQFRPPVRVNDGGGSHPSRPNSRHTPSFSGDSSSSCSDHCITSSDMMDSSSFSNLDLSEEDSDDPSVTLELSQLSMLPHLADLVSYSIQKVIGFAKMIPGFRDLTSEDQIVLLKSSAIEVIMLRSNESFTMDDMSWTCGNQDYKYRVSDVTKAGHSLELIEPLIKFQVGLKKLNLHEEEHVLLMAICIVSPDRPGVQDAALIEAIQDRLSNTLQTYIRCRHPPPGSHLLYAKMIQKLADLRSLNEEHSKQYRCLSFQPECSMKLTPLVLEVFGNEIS
Sequence of Peroxisome proliferator-activated receptor gamma (Homo sapiens) (P37231 whole entry, looked up): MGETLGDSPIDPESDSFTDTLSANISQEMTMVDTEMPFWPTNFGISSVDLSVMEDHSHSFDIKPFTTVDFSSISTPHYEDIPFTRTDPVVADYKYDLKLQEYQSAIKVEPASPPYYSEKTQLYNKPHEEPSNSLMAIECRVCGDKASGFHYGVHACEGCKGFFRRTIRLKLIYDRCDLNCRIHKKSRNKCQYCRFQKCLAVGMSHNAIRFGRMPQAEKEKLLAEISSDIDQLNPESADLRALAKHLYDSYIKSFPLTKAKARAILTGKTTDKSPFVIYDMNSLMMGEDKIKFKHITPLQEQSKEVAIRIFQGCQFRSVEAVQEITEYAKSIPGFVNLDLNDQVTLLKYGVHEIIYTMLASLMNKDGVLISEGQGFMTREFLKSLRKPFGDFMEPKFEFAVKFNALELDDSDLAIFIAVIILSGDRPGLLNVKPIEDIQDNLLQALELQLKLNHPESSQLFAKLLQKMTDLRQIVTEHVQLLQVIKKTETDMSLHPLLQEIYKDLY
Sequence of Peroxisome proliferator-activated receptor delta (Homo sapiens) (Q03181 whole entry, looked up): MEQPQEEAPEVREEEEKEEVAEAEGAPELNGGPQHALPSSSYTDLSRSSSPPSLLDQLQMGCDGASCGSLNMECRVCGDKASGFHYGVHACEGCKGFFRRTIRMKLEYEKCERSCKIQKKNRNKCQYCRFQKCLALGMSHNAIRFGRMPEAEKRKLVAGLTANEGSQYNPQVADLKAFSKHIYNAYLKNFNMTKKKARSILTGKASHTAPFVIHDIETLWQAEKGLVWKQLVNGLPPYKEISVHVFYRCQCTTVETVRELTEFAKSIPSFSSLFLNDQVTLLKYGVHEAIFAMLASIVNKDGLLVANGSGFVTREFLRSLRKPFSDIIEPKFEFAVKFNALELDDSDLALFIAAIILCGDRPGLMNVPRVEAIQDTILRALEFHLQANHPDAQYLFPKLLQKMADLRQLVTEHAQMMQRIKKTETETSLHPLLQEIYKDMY

Consider `Cc1c(C(=O)O)cccc1[N+](=O)[O-]`, for which the Potency result in [1], in assay [2], in assay [3], in assay [4], in assay [5] and in assay [6] was “inactive” each time. In addition, the Potency result in [7], in assay [8], in assay [9], in [10], in [12] and in assay [13] was “inactive” each time. For the same compound, the Potency entry in assay [14] and in assay [15] was “inactive” in each case. Further, in assay [11], the result was inactive.

On to `CCCCCCCOC(=O)c1ccc(O)cc1`, for which the Potency result in [1], in assay [2], in assay [3], in assay [4], in assay [6] and in assay [7] was “inactive” throughout. The Potency result in assay [8], in assay [17], in assay [13], in assay [14] and in assay [18] was “inactive” throughout. For the same compound, the Potency in [5] is 43.6 µM (active); in [16], “inactive and 34.7 µM (active)”.

Regarding `O=Cc1ccc(F)cc1`, the Potency entry in [1], in assay [2], in assay [3], in [4], in assay [5] and in assay [6] was “inactive” each time. Moreover, the Potency result in assay [8], in assay [9], in assay [19], in [10], in assay [16] and in [20] was “inactive” throughout. Besides, the Potency result in [12], in assay [17], in assay [13], in [14] and in assay [18] was “inactive” in each case. Further, the compound was called inactive in assay [11].

Consider `O=Nc1ccc(NO)cc1`, for which the Potency result in assay [1], in [3], in assay [4], in assay [5], in [6] and in assay [8] was “inactive” in each case. Also, the Potency result in [9], in assay [19], in [10], in [16], in assay [17] and in [14] was “inactive” in each case. Besides, the Potency is 31.9 µM (active) in assay [2] and 6.36 µM (active) in assay [7]. The result in assay [11] was inactive.

Consider `SCCCCCCCCS`, for which the Potency result in assay [1], in assay [2], in assay [3], in assay [4], in assay [6] and in assay [10] was “inactive” each time. In addition, the Potency entry in assay [16], in assay [20], in assay [12], in [17], in assay [13] and in assay [14] was “inactive” each time. Besides, the Potency result in assay [18] and in assay [15] was “inactive” throughout. In addition, the Potency in assay [8] is 43.3 µM (active). Moreover, the outcome in assay [11] was inactive.

As to `Clc1ccc(C(Cn2ccnc2)OCc2ccsc2Cl)c(Cl)c1` (stereo unspecified), the Potency entry in assay [1], in assay [2], in assay [4], in assay [9], in [16] and in assay [18] was “inactive” throughout. Moreover, the Potency is 26.6 µM (active) in assay [3] and 29.8 µM (active) in assay [10].

Turning to `C=C(c1ccc(C(=O)O)cc1)c1cc2c(cc1C)C(C)(C)CCC2(C)C`, the Potency result in [1], in assay [2], in assay [3], in assay [14] and in assay [18] was “inactive” each time. In addition, the Potency in [6] is 19.5 µM (active); in assay [8], 13.7 µM (active); in [9] it was 11 µM (active) and 21.1 µM (active); in assay [10], 61.6 µM (active); in [16] it was 21.9 µM (active) and 29.8 µM (active); in assay [17] it was 24.5 µM (active).

Take `CC(C)(C)C1=CC(=O)C=C(C(C)(C)C)C1=O`: the Potency in assay [1] was 34.4 µM (active); in assay [6], 24.6 µM (active); in [8], 54.5 µM (active); in assay [9] it was 43.7 µM (active). The Potency entry in assay [2], in assay [3], in assay [16], in assay [14], in [18] and in [15] was “inactive” in each case.

For the origin of these results see PubChem BioAssay (Tox21).
